In the library only some 1.7% were active in any assay of this set; here they are far more common.
GLP1R ag: qHTS of GLP-1 Receptor Agonists; Glucagon-like peptide 1 receptor (Homo sapiens), P43220; actives 0.007% (n = 380,000); HEK293 GLP-1R CRE-luciferase, luminescence, 4-6 h; cells express a hypersensitive GLP-1R form; Potency, µM (highest dose often 45.6 µM), for inactives: top-dose activation, usual class: activators; note: potency is the fitted concentration of half-maximal effect; % of control where 0% means no effect
GLP1R inv ag: qHTS of GLP-1 Receptor Inverse Agonists (Inhibition Mode). HEK293 GLP-1R CRE-luciferase, luminescence, 24 h; GLP-1R form is constitutively active. actives 1.6% (n = 410,000). Glucagon-like peptide 1 receptor (Homo sapiens), P43220. Potency, µM (top dose mostly 38.3 µM), for the others: top-dose activity change, negative = inhibition, most hits filed as inhibitors. AID 624417, 2012; note: potency is the fitted concentration of half-maximal effect; % is set by controls: 0 for no effect and ±100 for the full control effect; nearly all actives have a fitted effect of over 55% in size
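Readout was luciferase luminescence, measured 12 min after detection reagent at room temperature. Beforehand, GLP-1R reporter HEK293 cells had sat 12 h, then received compounds for 24 hr at 37 deg C.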
LDHA block: qHTS assay for inhibitors of human lactate dehydrogenase. actives 0.15% (n = 480,000). L-lactate dehydrogenase A chain (Homo sapiens), P00338. activity change, % (values are at about 110 or 230 µM). AID 1347041, 2019. purified LDHA, NADH/diaphorase-resazurin fluorescence; stronger effect = lower value; in the data active = activity change below about -30%; inconclusive = mostly about -25% to -30%;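 note: plate controls were DMSO wells for no effect and wells without enzyme for full effect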
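Enzyme activity of human lactate dehydrogenase 5 (2 nM; 0.06 mM NADH, 0.2 mM pyruvate, 5 min, RT) is measured via a resazurin/diaphorase fluorescence readout of residual NADH.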
GLP1R cytotox: qHTS of GLP-1 Receptor Inverse Agonists: Cytotox Screen. HEK293 cAMP-luciferase reporter cells, luminescence, 24 h. Potency, µM (doses to about 38.3 µM), without a hit: at the highest dose activity change, negative = inhibition, hits mostly inhibitors. actives 0.13% (n = 410,000). AID 624418, 2012;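 note: loss of luciferase light is scored as toxicity; potency is the fitted concentration of half-maximal effect; % is set by controls: 0 for no effect and ±100 for the full control effect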
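Step one: seed cells (200 cells/uL, DMEM with 10% Nu serum, 1% pen-strep). Step two: 12-hour incubation at 37 deg C. Step three: pin 23 nL compound, incubate 24 hr. Step four: add luciferase reagent, read luminescence 12 min later.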
PTHR1 agonist: qHTS for PTHR1 Agonists: Primary Screen | Parathyroid hormone/parathyroid hormone-related peptide receptor (Homo sapiens), Q03431 | HEK293 GP2 PTHR1 cells, GloSensor cAMP luminescence, 1 h | Potency, µM (highest dose often 115 µM), for the others: at the highest dose activation, usual class: activators | actives 0.075% (n = 410,000) | AID 743266, 2014; note: potency is the fitted concentration of half-maximal effect; nearly all actives have a fitted effect of over 55% in size
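HEK-293-derived GP2 cells expressing PTHR1 and a GloSensor cAMP reporter, 3,000/well, plated overnight, given luciferin plus IBMX (each 0.5 mM as added) for 1 h at 37 °C, then compound for 1 h at 37 °C. Luminescence was read after 15 min at room temperature.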
IDH1 R132H inh: qHTS for Inhibitors of mutant isocitrate dehydrogenase 1 (IDH1): qHTS. Isocitrate dehydrogenase [NADP] cytoplasmic (Homo sapiens), O75874. IDH1-R132H enzyme, NADPH consumption, diaphorase/resazurin fluorescence. Potency, µM (highest dose often 76.6 µM), inactives show at the highest dose activity change, negative = inhibition, actives largely listed as inhibitors. actives 0.093% (n = 390,000). AID 602179, 2012; note: potency is the fitted concentration of half-maximal effect; % is set by controls: 0 for no effect and ±100 for the full control effect; nearly all actives have a fitted effect of over 65% in size
Target sequence (O75874 whole entry R132H, stated change not applied): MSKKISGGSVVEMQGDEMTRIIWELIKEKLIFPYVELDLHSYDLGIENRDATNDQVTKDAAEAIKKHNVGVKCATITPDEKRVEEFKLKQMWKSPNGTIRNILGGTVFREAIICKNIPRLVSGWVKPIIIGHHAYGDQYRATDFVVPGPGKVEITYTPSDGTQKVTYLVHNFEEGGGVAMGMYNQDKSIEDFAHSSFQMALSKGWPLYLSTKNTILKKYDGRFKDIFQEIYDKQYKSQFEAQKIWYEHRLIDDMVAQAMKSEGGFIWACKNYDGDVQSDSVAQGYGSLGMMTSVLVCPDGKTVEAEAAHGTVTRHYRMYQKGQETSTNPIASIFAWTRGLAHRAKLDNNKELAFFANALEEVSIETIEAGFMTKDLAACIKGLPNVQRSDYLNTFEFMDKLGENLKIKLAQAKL
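IDH1-R132H (0.5 ug/mL dispensed) in pH 7.5 Tris buffer was preincubated 30 min with compound, then given a substrate mix of 0.016 mM NADPH and 2 mM alpha-KG for 80 min at room temperature; remaining NADPH was read by diaphorase/resazurin fluorescence.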
Active calls of the source: *; i = inactive; ? = inconclusive; / = not tested or not shown; [ ] = remark or other dose. Unless noted, calls come from the whole dose curve; as a rule, active = well fitted curve in the direction sought with a large enough effect; inconclusive = small, poorly fitted or top-dose-only effect, or another doubt; inactive = no such curve, though single readings can be large; an effect the other way counts as inactive or inconclusive.

SMILES	GLP1R ag	GLP1R inv ag	LDHA block	GLP1R cytotox	PTHR1 agonist	IDH1 R132H inh
CCN1CCCC1CNC(=O)c1ccc2nc(C)c(C)nc2c1 (stereo unspecified)	/	/	0.7	/	/	/
CS(=O)(=O)N(CC(=O)NCCSCc1ccccc1)c1cc(C(F)(F)F)ccc1Cl	/	11.2µM*	3.6	-12.9%	-36.2%	11.5%
Cc1cc(=O)oc2cc(OCC(=O)c3ccc(OC(F)F)cc3)ccc12	/	/	-20.2	/	/	/
C=CCn1c(CSc2ccccc2[N+](=O)[O-])n[nH]c1=S	-0.3%	-23.1%	6.8	-21.6%	i	6.3%
Cc1cccc2cc(C#N)c(NCCCNS(=O)(=O)c3ccc(Cl)cc3)nc12	13.8%	10µM*	1.4	32.5%	-42.7%	3.5%
O=C1OCCN1C(=O)[C@H]1[C@H](c2ccc([N+](=O)[O-])cc2)C(c2ccc(F)cc2)=NN1c1ccccc1	0.4%	?	4.6	-10.8%	-31.1%	7.9%
COC(=O)c1cc(NC(=O)OCc2ccccc2)cc(C(=O)OC)c1	/	/	-22.6	/	/	/
O=C(c1ccccc1)C1OC1C(=O)c1ccccc1 (stereo unspecified)	-2.0%	?	-9.4	-24.4%	-22.2%	3.5%
CCCCC[C@@H](C)N1C[C@@H](COCc2ccccc2)Oc2cc(N3CC[C@H](O)C3)ccc2S1(=O)=O	2.5%	?	4.7	-2.4%	-41.4%	/
O=C(Nc1nc(-c2cccc([N+](=O)[O-])c2)cs1)C(c1ccccc1)c1ccccc1	-19.7%	1.58µM*	-1.4	49.7%	-2.4%[57.5 µM]	-2.6%
CC(C)C(=O)NC(c1cccc([N+](=O)[O-])c1)c1ccc2cccnc2c1O (stereo unspecified)	-14.3%	?	4.3	2.51µM*	i	1.2%
OCC1(Cc2ccccc2Cl)CCN(C/C=C/c2ccccc2)CC1	5.8%	10µM*	-6.9	-22.3%	i	11.8%
Cc1cccc(-c2nc(NCCCN3CCOCC3)c3ccccc3n2)c1	11.4%	8.91µM*	-8.7	?	i	1.5%
CC(O)CNCCCOc1ccc(Cl)cc1C(C)(C)C (stereo unspecified)	0.3%	1.58µM*	-11.5	?	-10.5%	13.6%
CCN(CC)c1cc(C)c2cc(NC(=O)c3cccc(OC)c3)ccc2n1	0.0%	10µM*	4.5	-27.5%	i	2.2%
Cc1ccc(C(=O)C(C)OC(=O)C23CC4CC(CC(C4)C2)C3)cc1 (stereo unspecified)	/	/	9.8	/	/	/
COc1cc(C(=O)Oc2ccc3c(=O)c(-c4ccccc4)coc3c2)cc(OC)c1OC	/	/	-31.9*	/	/	/
COc1ccc(-c2nc(Nc3ccc(Cl)cc3)sc2C)cc1	/	/	3.0	/	/	/
Cc1cc(C)cc(-n2ncc3c2CCCC3NC(=O)c2cc(C)oc2C)c1 (stereo unspecified)	0.3%	12.6µM*	-3.8	-8.3%	-11.0%	6.3%
CNC(=O)c1ccc(CN(C)CCc2cccs2)cc1	/	/	2.5	/	/	/
CC1(C)Oc2c(ccc(O)c2CN2CCOCC2)C2=C1CCCC2	1.5%	7.08µM*	10.3	-6.2%	i	8.1%
O=c1c2ccccc2cnn1CN1CCN(S(=O)(=O)c2ccc(Cl)c(Cl)c2)CC1	/	/	-1.7	/	/	/
Fc1ccc2c(c1)Sc1ccc(Cl)cc1CC2N1CCN(CCC2OCCO2)CC1 (stereo unspecified)	16.8%	3.55µM*	-3.4	?	-1.9%	-3.7%
CCC1CCCCN1CCCNC(=O)C(C)n1nc(C)c2sc3ccccc3c2c1=O (stereo unspecified)	-5.9%	7.94µM*	0.9	?	i	0.5%
O=C(NCc1nc(-c2ccccc2)no1)c1cccs1	8.6%	0.0%	-3.1	4.4%	i	3.9%
SMILES	GLP1R ag	GLP1R inv ag	LDHA block	GLP1R cytotox	PTHR1 agonist	IDH1 R132H inh
CN(c1cccc(NC(=O)CN(c2ccc(F)cc2)S(C)(=O)=O)c1)S(C)(=O)=O	-0.9%	15.9%	0.1	-1.8%	i	-5.9%
CC1CCCCN1CC(=O)Nc1ccc2c(c1)OC(F)(F)O2 (stereo unspecified)	20.0%	?	-5.5	-2.1%	i	-6.7%
Cc1ccc(/C=C/c2onc(C)c2S(=O)(=O)N2CCC(C(=O)N3CCCCC3)CC2)cc1	-1.0%	?	-10.2	-5.6%	-22.0%	3.5%
Cc1ccc(CN2CCSc3ccc(C(=O)NCCCN4CCN(C)CC4)cc32)cc1	29.9%	5.62µM*	-2.8	?	i	-9.3%
CCNc1cc(C)ccc1C	/	/	10.9	/	/	/
CC1(C(=O)NCc2cccs2)Cc2c(-c3ccccc3)ccnc2O1 (stereo unspecified)	7.6%	4.47µM*	-2.1	?	-12.0%	/
CCOC(=O)Nc1sc2c(c1C(=O)OCC)CCC2	8.3%	-3.8%	4.8	2.5%	-17.5%[57.5 µM]	10.3%
CN(c1cccc(NC(=O)CN(c2ccc(C34CC5CC(CC(C5)C3)C4)cc2)S(C)(=O)=O)c1)S(C)(=O)=O	4.9%	3.16µM*	-7.1	10µM*	-3.7%	-2.5%
Cc1ccccc1NC(=O)c1ccc(F)c(S(=O)(=O)N(C)C2CCCCC2)c1	/	10µM*	-1.6	-1.1%	i	34.9%
O=C(CCSc1nc2cc(Cl)ccc2s1)NC1CCCCC1	/	/	7.6	/	/	/
COCc1ccccc1CNC(=O)CC(C)(C)C	/	/	0.8	/	/	/
Cc1nc2ccc(Cl)cc2cc1C(=O)N1CCN(CC(=O)N2CCCCCC2)CC1	/	/	0.3	/	/	/
COc1ccc(NC(=O)CN(Cc2ccccc2)S(=O)(=O)c2ccc(C)cc2)cc1Cl	/	10µM*	-8.4	-5.0%	-36.3%	-6.3%
CNC(=O)CN(Cc1ccccc1)S(=O)(=O)c1ccc(Cl)cc1	-0.6%	13.1%	-4.6	3.6%	-19.2%	-5.2%
Cc1nc2ccccc2n1CCc1nc2c3ccccc3nc(SCC(=O)NCc3ccco3)n2n1	-1.0%	?	0.4	10µM*	i	5.2%
COC(=O)c1ccc(/C=N/OCCOc2ccccc2Cl)cc1	/	/	2.6	/	/	/
Cc1cc(C(=O)Nc2ccc3c(c2)CCC3)c(C)s1	/	/	3.3	/	/	/
CC(C)NC(=S)NN(c1ccccc1)c1ccccc1	-3.1%	11.2µM*	-2.8	-18.7%	-0.8%	4.4%
CCCCN(CC)CCNC(=O)c1cn(-c2ccc(Cl)cc2)c(=O)c2ccccc12	7.0%	10µM*	-7.2	-29.2%	i	4.2%
